# Compounds with a hit are over-represented: about 6.4% of the library has one in this group of screens.
# RORgamma inh: blocks mouse ROR gamma transcriptional activity; Drosophila S2 Gal4-RORgamma UAS-luciferase reporter, 20 h; Potency, µM (top dose mostly 53.6 µM), hits mostly inhibitors; 310,000 tested, 5.4% active; AID 2551; also: nearly all actives have a fitted effect of over 60% in size
# Target sequence (P51450 whole entry, looked up, the tested form may be a part): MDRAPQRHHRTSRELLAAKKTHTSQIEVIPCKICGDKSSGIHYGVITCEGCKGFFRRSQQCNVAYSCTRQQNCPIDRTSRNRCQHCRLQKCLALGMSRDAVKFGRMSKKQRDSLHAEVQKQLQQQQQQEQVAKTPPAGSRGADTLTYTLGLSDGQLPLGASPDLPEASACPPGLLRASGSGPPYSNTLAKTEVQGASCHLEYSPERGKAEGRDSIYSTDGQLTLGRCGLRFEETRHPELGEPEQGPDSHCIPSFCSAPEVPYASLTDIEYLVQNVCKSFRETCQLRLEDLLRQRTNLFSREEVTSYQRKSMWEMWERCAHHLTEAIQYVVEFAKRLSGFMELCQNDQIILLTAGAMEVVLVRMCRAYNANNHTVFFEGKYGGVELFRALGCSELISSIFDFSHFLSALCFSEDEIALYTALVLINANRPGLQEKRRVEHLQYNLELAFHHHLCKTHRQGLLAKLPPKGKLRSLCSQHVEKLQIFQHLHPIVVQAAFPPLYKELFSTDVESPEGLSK
#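 In this cell-based reporter format, copper sulfate (700 uM final) drives Gal4–ROR gamma fusion expression from a metallothionein promoter in Drosophila Schneider cells; compounds preincubated 1 hr, reporter read after 20 hr at ambient temperature.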
# Gal4-VP16 FLuc: counter-screen for ROR gamma inhibitors: Gal4-VP16 reporter; Drosophila S2 Gal4-VP16 UAS-luciferase, luminescence, 20 h; Potency, µM (titrated, usually from 53.6 µM), usual class: inhibitors; 310,000 tested, 3.5% active; AID 2546;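 also: Gal4-VP16 expression switched on by copper sulfate through the metallothionein promoter; nearly all actives have a fitted effect of over 50% in size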
# KinaseGlo FLuc: blocks Kinase-Glo luciferase, a counter-screen artifact. Potency, µM (highest dose often 38.3 µM), usual class: inhibitors. Q27757. 200,000 tested, 0.28% active. Kinase-Glo luciferase, ATP luminescence, 8 min; also: nearly all actives have a fitted effect of over 60% in size
#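 Recombinant Kinase-Glo luciferase, 10 uM ATP (linear range), luciferin; imidazole pH 7.2 / KCl / MgCl2 / Tween / BSA buffer; 8 min RT; luminescence.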
# A number is an active result; – = inactive; ? = inconclusive; · = not tested or not shown; [ ] = another dose, or the depositor's remark. Calls follow the shape of the dose curve; as a rule, active = well fitted curve in the direction sought with a large enough effect; inconclusive = small, poorly fitted or top-dose-only effect, or another doubt; inactive = no such curve, though single readings can be large; an effect the other way counts as inactive or inconclusive.
SMILES,RORgamma inh,Gal4-VP16 FLuc,KinaseGlo FLuc
O=C(Nc1ccccc1N1CCCCC1)c1cccs1,–,–,–
COc1ccc(/C=C/C(=O)Nc2ccccc2C(=O)NCC(c2ccc(OC)cc2)N(C)C)cc1 (stereo unspecified),–,–,·
CCOc1cnn(-c2ccccc2)c(=O)c1Cl,–,–,·
COc1ccc2c(c1)CCc1sc(NC(=O)c3ccco3)nc1-2,–,–,–
O=C(C1CC(=O)N(c2ccc(F)cc2)C1)N1CCCCCC1 (stereo unspecified),–,–,·
O=C(CCCc1ccccc1)c1ccc2c(c1)OCCO2,1.1µM,2.2µM,–
Cc1ccc(NC2=C/C(=N/S(=O)(=O)c3cccs3)c3ccccc3C2=O)cc1,10µM,6.3µM,–
O=C(c1ccc(=O)[nH]c1)N1CCCc2ccccc21,–,–,·
O=C1C2C3C=CC(C3=C3CCCCC3)C2C(=O)N1c1ccccc1 (stereo unspecified),13µM,–,–
C[C@H](c1ccccc1)N1C(=O)[C@H]2[C@@H]3[C@H](O)[C@H](O)CC(=O)[C@H]3CC[C@H]2C1=O,–[10 µM],–[10 µM],·
O=C(c1csnn1)N1CCC2(CCCN(c3ccccn3)C2)CC1,–,–,–
CC(C)(CNC(=O)CC1C(=O)NCCN1Cc1cccc(F)c1F)N1CCOCC1 (stereo unspecified),–,–,·
C=CCNC(=S)N/N=C1\CCS(=O)(=O)c2ccccc21,18µM,?,·
CC1CCN(C(=S)c2cn(Cc3ccc(F)cc3)c3ccccc23)CC1,5µM,11µM,–
CCOc1ccccc1NC(=O)CN1CCC(NC(=O)Nc2ccccc2)CC1,–,–,·
COC(=O)/C(=N\Nc1ccccc1)Sc1nnc(-c2ccc(OC)cc2)n1C,?,?,–
CN1C(=O)/C(=C/c2ccc(OCc3cccc(F)c3)cc2)NC1=S,7.1µM,?,·
COCC1CCCCN1C(=O)c1cccc(OC2CCN(S(C)(=O)=O)CC2)c1 (stereo unspecified),–,–,·
COc1ccc(CNC(=O)Nc2cccc(Cl)c2)cc1,–,–,·
O=C(Cc1ccccc1)NNC(=S)NC(=O)c1cccnc1,–,–,·
CC1CCCCN1CCCNC(=O)CN1C(=O)c2cccnc2Oc2ccc(Cl)cc21 (stereo unspecified),–,?,·
O=S(=O)(Cc1ccccc1)c1cnc2ccccc2n1,?,–,–
NC(=O)N=Nc1c2[nH]c3ccccc3nc-2c2ccccc12,?,–,·
Cc1cc(O)c(NC(=S)NC(=O)c2ccc(-c3ccc(Cl)cc3)o2)cc1C,3.2µM,5µM,–
COc1ccc(NC(=S)Nc2cccc(Cl)c2Cl)cc1OC,–,–,–
SMILES,RORgamma inh,Gal4-VP16 FLuc,KinaseGlo FLuc
N=c1ccn(Cc2c(Cl)cccc2Cl)cc1,?,10µM,·
Nc1nc(Cc2ccccc2)nc(Cc2ccccc2)c1-c1ccccc1,·,·,–[7.66 µM]
C/C(C/C(C)=C1/SC(=S)NC1=O)=C1\SC(=S)NC1=O,–,–,–
CCOC(=O)N1CCC(NC(=O)C2=CCN(S(=O)(=O)c3ccc(OC)cc3)CC2)CC1,–,–,·
COc1cccc(-c2cc(C(=O)Nn3cnnc3)c3ccccc3n2)c1,?,?,–
Brc1ccc2[nH]c3c(N4CCc5ccccc5C4)ncnc3c2c1,–,–,–
COc1cc(OC)c(OC)cc1CN1CCN(Cc2ccco2)CC1,–,–,·
CN(C)CCNC(=S)Nc1cccc(Cl)c1,–,–,–
Cc1ccc(OCCCCn2cnc3ccccc32)cc1,–,–,–
C=CS(=O)(=O)c1sc(Cl)c(N2CCOCC2)c1[N+](=O)[O-],10µM,7.1µM,–
CC(C)(C)NC(=S)NCC1CC1,7.1µM,?,·
O=C(CCOc1ccccc1)Nc1ccccc1F,–,–,·
Cc1cccc(NCc2ccc(O)c3ncccc23)c1C,7.9µM,?,–
COc1ccc(/C=N/NC(=O)c2nc(-c3ccccc3)n(-c3ccccc3)n2)c(O)c1,2.2µM,6.3µM,–
CCOc1ccc(NC(=S)N2CCN(S(=O)(=O)c3ccc(C)cc3)CC2)cc1,–,–,·
COc1ccccc1NC(=O)CC1S/C(=N/N=C(\C)C2CCCCC2)NC1=O (stereo unspecified),–,–,·
COc1ccc(C2CC(c3ccccc3)Oc3cc4c(cc32)OCO4)cc1 (stereo unspecified),–,–,·
Cc1cc(C)cc(NC(=S)NC(=O)CCN2C(=O)c3ccccc3C2=O)c1,3.5µM,4.5µM,–
CC1=NN(C2=NS(=O)(=O)c3ccccc32)C(C)(O)C1 (stereo unspecified),1.3µM,3.5µM,·
CC(=O)Oc1ccc(/C=C2/Oc3ccccc3C2=O)cc1,–,–,·
Cc1ccc(Nc2nc(=O)[nH]nc2C)cc1,–,–,–
Cc1ccc(CCNS(=O)(=O)c2cc3c(cc2C)NC(=O)CO3)cc1,–,–,·
C=CCNC(=S)NCCCCC1NC(=S)N(CC=C)C1=O (stereo unspecified),?,–,–
Cc1cc(N/C=C/C(=O)c2cccc3ccccc23)no1,–,–,–
Cc1cccc(C)c1NC(=O)C1c2cccc[n+]2CC(=O)N1Cc1cccs1 (stereo unspecified),–,–,–
SMILES,RORgamma inh,Gal4-VP16 FLuc,KinaseGlo FLuc
CCOc1cc(NC(=S)NC)c(OCC)cc1NC(=O)c1cccs1,8.9µM,?,·
COc1ccc(OCC(=O)Nc2nc3ccccc3[nH]2)cc1,0.79µM,–,–
COC(=O)c1c(NC(=O)C2CCCCC2)sc2c1CC(C)(C)NC2(C)C,–,–,·
Cc1cc(/C=N\NC(=O)COc2cccc3cccnc23)c(C)n1-c1ccccc1,–,–,–
O=C(Nc1cccc(F)c1)N1CCN(C(=O)c2ccco2)CC1,–,–,·
COc1ccccc1NC(=S)N(Cc1ccccc1)Cc1cccnc1,–,–,–
CC1CCCCC1NC(=O)/C(C#N)=C/c1ccccc1F (stereo unspecified),11.2µM,11.2µM,–
NC(=O)c1ccccc1N/C=C/C(=O)c1cccs1,?,–,?
Cc1ccc(/C=C2\S/C(=N/S(=O)(=O)c3cccs3)NC2=O)cc1,–,–,·
COc1ccc(CCNC(=O)Cc2ccccc2)cc1OC,–[1.91 µM],–,·
O=C(N/N=C/c1ccc2c(c1)OCO2)c1cccc2ccccc12,–,–,·
O=c1c(-c2ccc(F)c(F)c2)nc2cncnc2n1Cc1ccccc1,–,–,–
O=C(/C=C/c1ccco1)NC(=S)Nc1cccc(C(=O)O)c1,–,–,·

# Screening results from PubChem BioAssay.
